Experimental findings from PubChem BioAssay are described below.

Assay [1] in a line: optical density shifts of acrAB sulA E. coli – strain DRC41, OD650, 48 h, E. coli filamentation inducer project, primary screen (AID 1152).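 Further: E. coli MC1000 strain DRC41 lacking acrAB efflux pump and sulA.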 The following applies: higher = more signal, called active from +8 up or from −8 down.
The nature of assay [2]: probe aLefty1 binding on compound microarray – biochemical, small-molecule microarray, 635/667 nm fluorescence, primary screen (AID 1153).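 Further: score merges spot fluorescence with signal-to-noise ratio from the scanned slide images.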 The following applies: higher = more signal.
Assay [3] in a line: plasmodial surface anion channel blockers, osmotic lysis – cell-based, P. falciparum Indochina, OD700, 1 h, primary screen (AID 1154). The following applies: P. falciparum Indochina infected RBC osmotic lysis, higher = more signal, called active from +8 up or from −8 down.
Assay [4] in a line: plasmodial surface anion channel blockers, osmotic lysis – cell-based, P. falciparum Indochina, OD700, 2 h, primary screen (AID 1155).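 Further: lysis reports solute entry through the parasite surface anion channel PSAC.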 The settings on record: P. falciparum Indochina infected erythrocytes, higher = more signal, called active from +8 up or from −8 down.
The nature of assay [5]: changes in parasitized red cell lysis, either direction – P. falciparum Indochina, OD700, 3 h, PSAC antagonist project, primary screen (AID 1156). The settings on record: P. falciparum-infected erythrocytes, osmotic lysis, higher = more signal, called active from +8 up or from −8 down.
The nature of assay [6]: plasmodial surface anion channel blockers, osmotic lysis – cell-based, P. falciparum Indochina, OD700, 18 h, primary screen (AID 1157). The settings on record: P. falciparum Indochina infected erythrocytes, osmotic lysis OD700, 18 h; higher = more signal, called active from +8 up or from −8 down.
Assay [7] in a line: S6 kinase pathway phospho-S6 level changes – cell-based, A549, cytoblot, luminescence, serum-stimulated, primary screen (AID 1158).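 Further: serum-stimulated A549 lung adenocarcinoma cells; signal is phosphorylated S6 detected by cytoblot immunostaining with HRP secondary.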 The settings on record: 5 h, higher = more signal.
Assay [8] concerns the target NADPH oxidase 2 (Homo sapiens) (UniProt P04839). In words: compounds shifting NOX2 Amplex Red fluorescence – cell-based, HEK293-NOX2, PMA-stimulated, NOX inhibitor project, primary screen (AID 1159). Further: test concentration not given here. The following applies: 45 min, higher = more signal, called active from +8 up or from −8 down.
Assay [9] addresses NADPH oxidase 4 (Homo sapiens) (UniProt Q9NPH5). Description: compounds shifting NOX4 Amplex Red fluorescence – cell-based, HEK293-NOX4, tetracycline-induced, NOX inhibitor project, primary screen (AID 1160). The settings on record: HEK293-NOX4, Amplex Red H2O2 fluorescence, 45 min; higher = more signal, called active from +8 up or from −8 down.
Assay [10] deals with NADPH oxidase 5 (Homo sapiens) (UniProt Q96PH1). Description: compounds shifting NOX5 Amplex Red fluorescence – cell-based, HEK293-NOX5, NOX inhibitor project, primary screen (AID 1161). The settings on record: HEK293-NOX5, ionomycin, 45 min, higher = more signal.

Each structure is given as a SMILES string. Calls of active or inactive are those of the source.

NADPH oxidase 5 (Homo sapiens), sequence (Q96PH1 whole entry, looked up): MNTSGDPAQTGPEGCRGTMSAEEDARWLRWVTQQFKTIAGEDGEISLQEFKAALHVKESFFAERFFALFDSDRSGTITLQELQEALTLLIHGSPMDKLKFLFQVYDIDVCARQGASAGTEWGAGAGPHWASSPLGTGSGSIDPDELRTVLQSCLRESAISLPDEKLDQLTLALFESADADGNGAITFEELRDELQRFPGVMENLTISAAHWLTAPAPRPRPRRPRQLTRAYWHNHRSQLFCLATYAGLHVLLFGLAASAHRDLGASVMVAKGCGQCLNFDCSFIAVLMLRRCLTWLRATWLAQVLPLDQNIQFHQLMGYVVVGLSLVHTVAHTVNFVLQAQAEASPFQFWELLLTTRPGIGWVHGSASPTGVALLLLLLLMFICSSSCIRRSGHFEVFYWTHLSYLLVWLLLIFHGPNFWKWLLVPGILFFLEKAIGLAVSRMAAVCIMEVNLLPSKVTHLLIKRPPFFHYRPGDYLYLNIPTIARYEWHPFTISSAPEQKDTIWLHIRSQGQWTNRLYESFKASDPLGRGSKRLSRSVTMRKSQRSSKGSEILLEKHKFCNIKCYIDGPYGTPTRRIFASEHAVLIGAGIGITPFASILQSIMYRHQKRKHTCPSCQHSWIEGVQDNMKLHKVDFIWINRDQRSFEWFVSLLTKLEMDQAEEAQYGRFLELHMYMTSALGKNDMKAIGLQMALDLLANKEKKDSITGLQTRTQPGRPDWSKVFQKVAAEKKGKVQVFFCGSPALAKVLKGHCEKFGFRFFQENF
NADPH oxidase 2 (Homo sapiens), sequence (P04839 whole entry, looked up): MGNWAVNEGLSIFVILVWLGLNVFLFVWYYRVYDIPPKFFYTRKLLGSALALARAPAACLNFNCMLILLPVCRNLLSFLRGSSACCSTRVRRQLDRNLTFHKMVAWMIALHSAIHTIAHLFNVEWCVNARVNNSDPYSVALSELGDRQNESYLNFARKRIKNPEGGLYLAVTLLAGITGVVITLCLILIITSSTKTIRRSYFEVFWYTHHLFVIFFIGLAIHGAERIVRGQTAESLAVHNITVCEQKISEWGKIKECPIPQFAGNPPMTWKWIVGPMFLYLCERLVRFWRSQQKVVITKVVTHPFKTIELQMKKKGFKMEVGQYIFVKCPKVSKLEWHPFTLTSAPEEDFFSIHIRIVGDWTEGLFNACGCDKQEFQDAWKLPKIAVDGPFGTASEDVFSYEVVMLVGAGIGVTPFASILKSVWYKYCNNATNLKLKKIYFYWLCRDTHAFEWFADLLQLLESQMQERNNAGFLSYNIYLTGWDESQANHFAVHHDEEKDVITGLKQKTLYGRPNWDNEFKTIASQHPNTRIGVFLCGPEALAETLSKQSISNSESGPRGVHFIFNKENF
NADPH oxidase 4 (Homo sapiens), sequence (Q9NPH5 whole entry, looked up): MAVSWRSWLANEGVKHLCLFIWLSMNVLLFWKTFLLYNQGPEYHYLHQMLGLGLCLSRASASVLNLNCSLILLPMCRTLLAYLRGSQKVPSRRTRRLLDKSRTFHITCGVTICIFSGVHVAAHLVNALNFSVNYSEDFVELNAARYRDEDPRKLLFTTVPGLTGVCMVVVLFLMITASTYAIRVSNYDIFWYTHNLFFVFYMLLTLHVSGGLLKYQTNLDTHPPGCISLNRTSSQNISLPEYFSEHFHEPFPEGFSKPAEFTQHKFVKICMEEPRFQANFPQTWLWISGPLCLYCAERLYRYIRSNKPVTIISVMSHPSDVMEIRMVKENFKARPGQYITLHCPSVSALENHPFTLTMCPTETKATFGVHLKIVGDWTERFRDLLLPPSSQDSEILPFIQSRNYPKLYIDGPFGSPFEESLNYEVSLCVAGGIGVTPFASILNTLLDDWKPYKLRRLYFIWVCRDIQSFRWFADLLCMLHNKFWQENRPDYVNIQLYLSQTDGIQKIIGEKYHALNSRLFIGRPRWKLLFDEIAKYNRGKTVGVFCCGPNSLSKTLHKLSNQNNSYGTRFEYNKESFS

For the compound `[N-]=[N+]=NCc1ccccc1C[C@@]1(C(=O)N2CCOCC2)N=C(c2ccc(OCCCO)cc2)O[C@@H]1c1ccccc1CN=[N+]=[N-]`, the z-score was 0.562 (inactive) in assay [1]; 28.2 (active) in assay [3]; 21.5 (active) in assay [4]; 3.05 (inactive) in assay [5]; 5.86 (inactive) in assay [6]; 0.0883 in assay [7]. Also, the values for the z-score in assay [8], in assay [9] and in assay [10] were -1 (inactive), 1.26 (inactive) and 1.08, respectively. The composite z-score in assay [2] is 0.429.
Consider `COCCOC(=O)N1C(=O)[C@@]2(c3cc(C#CCNC(N)=O)ccc31)[C@H](c1ccccc1OCCO)N1[C@H](c3ccccc3)[C@H](c3ccccc3)OC(=O)[C@H]1[C@@H]2C(N)=O`, for which the z-score in assay [1] was -0.816 (inactive); in assay [3], 4.2 (inactive); in [4], 0.655 (inactive); in assay [5] it was 0.4 (inactive); in assay [6], 0.344 (inactive); in assay [7], -0.463. For the same compound, the z-score is 2.29 (inactive) in assay [8], -0.672 (inactive) in assay [9] and -0.584 in assay [10]. The composite z-score in [2] is -0.111.
Consider `COCCOC(=O)N1C(=O)[C@@]2(c3cc(C#CCC(C(=O)OC)C(=O)OC)ccc31)[C@H](c1ccccc1OCCO)N1[C@H](c3ccccc3)[C@H](c3ccccc3)OC(=O)[C@H]1[C@@H]2C(N)=O`, for which the z-score in assay [1] is 0.483 (inactive); in assay [3], 7.64 (inactive); in [4] it was 2.55 (inactive); in [5], 0.678 (inactive); in [6] it was 1.42 (inactive); in assay [7], -0.127. Further, the z-score was 0.821 (inactive) in assay [8], 0.383 (inactive) in assay [9] and -1.85 in [10]. The compound also registered a composite z-score in [2] of 0.479.
Take `CCCNC(=O)[C@@H]1c2ccccc2C(=O)N(Cc2ccccc2)[C@H]1c1ccc(CO)cc1`: the z-score was -0.731 (inactive) in [1]; 1.36 (inactive) in assay [3]; -0.325 (inactive) in assay [4]; 1.41 (inactive) in assay [5]; 0.0842 (inactive) in assay [6]; 0.0533 in [7]. Further, the results for the z-score in [8], in [9] and in assay [10] were -0.802 (inactive), -1.63 (inactive) and -2.53, respectively. Also, the composite z-score in assay [2] was -0.0508.
As for `COCCOC(=O)N1C(=O)[C@@]2(c3cc(C#CCC(C(=O)OC)C(=O)OC)ccc31)[C@H](c1ccccc1OCCO)N1[C@H](c3ccccc3)[C@H](c3ccccc3)OC(=O)[C@H]1[C@@H]2C(=O)N1CCc2cc(OC)c(OC)cc2C1`, the z-score is 2.09 (inactive) in assay [1]; 1.87 (inactive) in [3]; -0.226 (inactive) in assay [4]; -0.23 (inactive) in assay [5]; -0.466 (inactive) in assay [6]; 0.61 in assay [7]. In addition, the z-score was 1.26 (inactive) in assay [8], 1.56 (inactive) in assay [9] and 0.631 in assay [10]. In assay [2], this compound returned a composite z-score of 0.438.
In the case of `CCOC(=O)C[C@H]1[C@H](OC(=O)Cc2ccc3c(c2)OCO3)[C@@H](NC(=O)C2CCCCC2)c2cc(OCCCO)ccc2N1C(=O)Cc1ccc(OC)cc1`, the z-score in [1] is 2.31 (inactive); in assay [3], 5.77 (inactive); in [4] it was -0.54 (inactive); in assay [5], -1.21 (inactive); in assay [6] it was -0.911 (inactive); in [7] it was 1.97. Besides, the z-score in assay [8] is -0.00495 (inactive); in assay [9], 1.07 (inactive); in assay [10] it was 0.297. For the same compound, the composite z-score in assay [2] was found to be 0.405.
On to `NCCCCCNC(=O)[C@H]1C[C@H]2C(=O)NCC(=O)N2[C@H]1c1cccc(OCCO)c1`, for which the z-score in assay [1] is 1.5 (inactive); in [3] it was 2.03 (inactive); in [4], 0.508 (inactive); in [5], 2.65 (inactive); in [6] it was 0.0799 (inactive); in assay [7] it was 0.753. Moreover, the values for the z-score in [8], in assay [9] and in assay [10] were 0.972 (inactive), 1.02 (inactive) and 1.39, respectively. Moreover, in [2], the composite z-score is -0.505.
Turning to `CCCCC(O)C1C=CC2C(=O)N(C3CCCCC3)C(=O)C2N1Nc1ccc(OC)cc1` (stereo not given), the z-score in assay [1] is -0.436 (inactive); in assay [3], 3 (inactive); in [4], 1.24 (inactive); in assay [5], 0.517 (inactive); in [6], 0.684 (inactive); in [7], -0.62. The z-score in [8] was -0.937 (inactive); in [9], -2.06 (inactive); in [10], -1.43. For the same compound, the composite z-score in [2] is 0.366.
Consider `O=C1O[C@H](c2ccccc2)[C@H](c2ccccc2)N2[C@H]1[C@@H](C(=O)NC[C@H](O)c1ccccc1)[C@]1(C(=O)Nc3ccc(C#CCCO)cc31)[C@H]2c1ccc(O)cc1`, for which the z-score was 0.39 (inactive) in assay [1]; 0.211 (inactive) in [3]; -0.709 (inactive) in assay [4]; -0.317 (inactive) in assay [5]; -1.23 (inactive) in assay [6]; 1.21 in assay [7]. The z-score is -0.687 (inactive) in assay [8], 0.0169 (inactive) in assay [9] and -3.93 in assay [10]. The compound also yielded a composite z-score in [2] of -0.293.
As to `CCOC(=O)C1=CCC(c2ccc([N+](=O)[O-])cc2)N(S(=O)(=O)c2ccc(C)cc2)C1` (stereo not given), the z-score in [1] was -0.65 (inactive); in [3], 5.2 (inactive); in assay [4] it was 1.91 (inactive); in assay [5], -0.364 (inactive); in assay [6] it was 0.781 (inactive); in assay [7], -0.864. Moreover, the z-score was 1.07 (inactive) in [8], 0.135 (inactive) in [9] and 0.739 in assay [10]. The compound also had a composite z-score in assay [2] of 0.0839.
`CCOC(=O)C1=CC[C@@H](c2ccccc2Cl)N(S(=O)(=O)c2ccc(C)cc2)C1`: the z-score was 0.0023 (inactive) in [1]; 4.85 (inactive) in assay [3]; -0.477 (inactive) in [4]; -0.981 (inactive) in assay [5]; -1.69 (inactive) in [6]; 0.676 in [7]. Moreover, the z-score in assay [8] was 0.358 (inactive); in assay [9], -0.832 (inactive); in assay [10], -0.93. Moreover, the composite z-score in assay [2] is 0.276.
With `CC(C)(C)OC(=O)CC[C@@]1(C(=O)NCCN2CCOCC2)N=C(c2ccc(OCCCO)cc2)O[C@@H]1c1ccccc1`, the z-score in [1] is 1.18 (inactive); in assay [3], 14.8 (active); in [4], 1.8 (inactive); in assay [5] it was 0.267 (inactive); in assay [6], 0.813 (inactive); in [7], 0.413. For the same compound, the z-score in [8] is 0.63 (inactive); in [9] it was 1.03 (inactive); in assay [10] it was 1.8. Also, the composite z-score in assay [2] came to 0.296.
As for `COC(=O)[C@@]1(Cc2ccc(OC)cc2)[C@H]2c3cc(C(=O)N4CCCC4)n(CCc4c[nH]c5cc(F)ccc45)c3C[C@H]2CN1C(=O)c1ccccc1`, the z-score is -0.429 (inactive) in assay [1]; 3.07 (inactive) in [3]; 0.676 (inactive) in assay [4]; 0.745 (inactive) in assay [5]; 1.06 (inactive) in assay [6]; -0.174 in assay [7]. Also, the z-score is 0.438 (inactive) in assay [8], 0.0193 (inactive) in [9] and -0.293 in [10]. In assay [2], this compound returned a composite z-score of 1.27.
